Consider 23 molecules from PubChem BioAssay (NCATS).

Inconclusive results are not listed. Values without a mark were called inactive. The source made the active and inactive calls. Calls follow the shape of the dose curve; as a rule, active = well fitted inhibition curve with a large enough effect; inconclusive = small, poorly fitted or top-dose-only effect; inactive = flat fitted curve, though single readings scatter.

Common to all, as to assay: Cytotoxic Profiling of Annotated Libraries Using Quantitative High-Throughput Screening (AID 1296008); also: nearly all actives have a fitted effect of over 60% in size
Common to all, as to conditions: Five cell lines viability, CellTiter-Glo ATP luminescence, 48-72 h; max response: stronger effect = lower value
(In general: In ATP-based viability assays light output follows the ATP content of the culture.)

In one assay the test system is HaCat. Summed up: (§1)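 Cytotoxicity was measured as CellTiter-Glo ATP luminescence, read after 10 min at room temperature. Compound treatment of the cells lasted 48 or 72 hr at 37 degrees Celsius in a qHTS format.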
The next assay deals with KB-3-1. Summed up:
as §1

Another assay deals with NIH3T3. The method in brief: as §1
% is scaled to controls: 0 for no effect and ±100 for the full control effect; potency is read from the fitted curve at half-maximal effect.

On to `C=C1CCC2C(C(C)(C)O)CCC2(C)CC(O)C(=C)CCC1O` (centres undefined), for which the max response was -2.57% in the assay on HaCat, 2.13% with KB-3-1 and -9.68% in the assay on NIH3T3.

Consider `C=C1[C@H](OC(C)=O)[C@H]2[C@@H](OC(C)=O)[C@](C)(OC(C)=O)C[C@]2(OC(C)=O)C(=O)[C@H](C)/C=C/C(C)(C)C(=O)[C@H](OC(=O)C(C)C)[C@H]1OC(C)=O`, for which the figures for the max response with HaCat and in the assay on NIH3T3 were -2.43% and 2.17%, respectively. Also, in the assay with KB-3-1, the call was inactive.

For the molecule `C=C(CCC1=C(C)[C@H]2[C@H](CC3[C@@H]4CC=C5C[C@@H](O)C[C@@H](O)[C@]5(C)C4[C@H](O)C[C@@]32C)O1)CO[C@@H]1O[C@H](CO)[C@@H](O)[C@H](O)[C@H]1O` (some centres undefined), the values for the Potency with HaCat and with KB-3-1 were 4.32 µM (active) and 1.72 µM (active), respectively. The max response in the assay on NIH3T3 was 0.743%.

With `C=C1CCC2C(C)(C)C(O)CCC2(C)C1CCC(C)CCOC(C)=O` (centres undefined), the max response in the assay with HaCat was -5.36%; in the assay on KB-3-1, 3.19%; in the assay on NIH3T3, -9.96%.

Take `CC(=O)O[C@H]1[C@@H](O)[C@H](O[C@H]2[C@@H]3C=CO[C@@H](O[C@H]4O[C@@H](CO)[C@H](O)[C@@H](O)[C@@H]4O)[C@@H]3[C@@]3(CO)O[C@@H]23)O[C@@H](C)[C@@H]1OC(=O)/C=C/c1ccccc1`: the max response is -2.99% in the assay with HaCat and -6.79% in the assay on NIH3T3. The molecule was classed as inactive in the assay with KB-3-1.

With `CC1=CCC(C(C)(C)O[C@@H]2O[C@H](CO[C@@H]3O[C@@H](C)[C@H](O)[C@@H](O)[C@H]3O)[C@@H](O)[C@H](O)[C@H]2O)CC1` (some centres undefined), the max response in the assay on HaCat was 1.99%; with NIH3T3, 2.56%. The call in the assay with KB-3-1 was inactive.

As for `CC1CC(=O)C2=C(CCC3(O)C(O)c4c(O)cccc4C(=O)C23O)C1` (centres undefined), the max response with HaCat was -7.44%; in the assay with KB-3-1, 6.8%; in the assay on NIH3T3, 1.72%.

As to `c1ccc(N2CCN(CCc3nn[nH]n3)CC2)cc1`, the max response in the assay on HaCat was -17.8%; in the assay with KB-3-1, 7.49%; with NIH3T3 it was 1.1%.

Regarding `CCOc1ccc(S(=O)(=O)n2c(C)nc3ccccc32)cc1`, the max response in the assay on HaCat was -31.1%; in the assay on KB-3-1, -3.74%; with NIH3T3 it was -7.13%.

As to `CC1=C(CCC(C)CC(=O)O)[C@@]2(C)CCCC(C)(C)C2CC1=O` (some centres undefined), the max response with HaCat was -7.07%; with KB-3-1, -1.22%; in the assay with NIH3T3 it was -3.99%.

Regarding `C=C1CCCC2(C)CC3(OC)OC(=O)C(C)=C3CC12` (centres undefined), the max response was 2.5% with HaCat, -2.16% in the assay on KB-3-1 and -10.6% in the assay with NIH3T3.

`CC(Cc1cc2c(c(C(N)=O)c1)N(CCCO)CC2)NCCOc1ccccc1OCC(F)(F)F` (centres undefined): the max response in the assay on HaCat was 2.13%; in the assay on KB-3-1 it was -19.6%; in the assay with NIH3T3 it was 2.09%.

In the case of `CC(=O)OCC1(O)CCC2C(COC3OC(CO)C(O)C(O)C3OC(=O)/C=C/c3ccc(O)cc3)=COC(OC(=O)CC(C)C)C21` (centres undefined), the max response was -35.1% with HaCat and 3.4% in the assay on NIH3T3. For the same molecule, the molecule was called inactive in the assay with KB-3-1.

As to `CN(c1ccccc1CNc1nc(Nc2ccc3c(c2)CC(=O)N3)ncc1C(F)(F)F)S(C)(=O)=O`, the Potency in the assay with HaCat was 8.2 µM (active); in the assay on KB-3-1, 6.51 µM (active); in the assay with NIH3T3, 5.8 µM (active).

Turning to `COC(=O)/C=C/C12COC(C)(C)C1C(O)C(OC(C)=O)C1(C)C2CCC2(C)C(c3ccoc3)OC(=O)C3OC321` (centres undefined), the figures for the max response in the assay with HaCat, in the assay with KB-3-1 and with NIH3T3 were -1.09%, -5.77% and -16.9%, respectively.

`O=C(O)CC1CCC(c2ccc(-c3ccc4nc(C(=O)NCc5ccc(OC(F)(F)F)cc5)cn4c3)cc2)CC1` (centres undefined): the max response is -3.96% in the assay with HaCat, -0.0408% with KB-3-1 and -0.598% in the assay on NIH3T3.

In the case of `C#CCN(Cc1cc2c(=O)n(C)c(CN3CCN(C)CC3)nc2cc1Cl)c1ccc(C(=O)NCc2cccnc2)cc1`, the values for the Potency with HaCat and in the assay on KB-3-1 were 0.0073 µM (active) and 0.0411 µM (active), respectively. Besides, the max response in the assay on NIH3T3 is -114%.

For `COC(=O)c1ccnc(-c2cc(C(=O)NCCc3ccccc3)ccn2)c1`, the max response in the assay with HaCat was 1.24%; in the assay on KB-3-1 it was 1.93%; in the assay on NIH3T3, 1.58%.

For the molecule `C1CCC[C@H]2CCCN3CC[C@@H](CCCCCC[C@@H]4CCCN5CC[C@@H](CC1)O[C@@H]45)O[C@@H]23`, the max response was -0.73% in the assay with HaCat, 8.9% in the assay on KB-3-1 and 2.62% with NIH3T3.

As for `CC1CCC2C(C)(C)[C@@H](O)CC[C@]2(C)C12Cc1c(O)cc3c(c1O2)CN(C(CCC(=O)O)C(=O)O)C3=O` (some centres undefined), the max response in the assay on HaCat is 3.85%; in the assay with NIH3T3 it was -1.29%. Further, in the assay on KB-3-1, the call was inactive.

In the case of `C=C1C[C@]23C[C@H]1CC[C@H]2C1=C[C@H]2OC(=O)[C@@](C)([C@H]1[C@@H]3C(=O)O)[C@H]2O`, the max response in the assay on HaCat was 1.41%; with NIH3T3, 3.03%. In the assay on KB-3-1, the molecule was called inactive.

As to `COC(=O)c1ccc(OC(CO)C(O)c2ccc(O)c(OC)c2)c(OC)c1` (centres undefined), the max response in the assay with HaCat was 1.74%; with KB-3-1 it was -5.47%; with NIH3T3, -1.03%.

For the molecule `CCOc1ccc(NC(=S)N2CCC(C(O)(c3ccccc3)c3ccccc3)CC2)cc1`, the max response was 1.92% with HaCat and -1.64% in the assay on NIH3T3. Further, the molecule was called inactive with KB-3-1.
